Our source for the growth values is PubChem BioAssay (NCI).

About 83,000 compounds went through this panel and 20% of them were active in at least one assay; those are over-represented in the sample as a whole.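 Plates (96-well) were seeded with cells, treated with compound at one concentration, and incubated for 48 hours before percent growth was determined.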 A number with no mark means an inactive call. The source made the active and inactive calls. How the source made its calls: active means growth percent below 10; inactive means the rest.

Among the test systems are SK-MEL-2 melanoma; EKVX NSCLC; SN12C renal; UO-31 renal; TK-10 renal; ACHN renal; CAKI-1 renal; A498 renal; CCRF-CEM leukemia; MOLT-4 leukemia; SR leukemia; OVCAR-8 ovarian; OVCAR-5 ovarian; OVCAR-4 ovarian; SK-OV-3 ovarian; IGROV1 ovarian; OVCAR-3 ovarian; HS 578T breast; NCI/ADR-RES ovarian; RPMI-8226 leukemia.
Common to all, as to assay: NCI-60 one-dose screen, 48 h (100 = growth as untreated, 0 = no growth, -100 = all killed)
What all share (settings): 10 µM unless noted

`C=C(C)[C@@H]1CCC[C@]2(C(=O)N3CCN(C)CC3)CC[C@]3(C)[C@@H](CC[C@@H]4[C@@]5(C)CC/C(=N\NC(=O)c6ccncc6)C(C)(C)[C@@H]5CC[C@]43C)[C@@H]12`: the growth is 106% in the test with SK-MEL-2 melanoma; 111% with EKVX NSCLC; 80.1% in the test on SN12C renal; 73.4% in the test on UO-31 renal; 116% in the test with TK-10 renal; 88.3% with ACHN renal. Moreover, the growth in the test on CAKI-1 renal was 80.7%; with A498 renal it was 119%; in the test with CCRF-CEM leukemia, 25.9%; in the test with MOLT-4 leukemia, 55.9%; in the test on SR leukemia it was 7.99% (active); with OVCAR-8 ovarian it was 96.7%. In addition, the growth is 80.1% with OVCAR-5 ovarian; 91.5% in the test with OVCAR-4 ovarian; 109% with SK-OV-3 ovarian; 82.7% with IGROV1 ovarian; 95.5% with OVCAR-3 ovarian; 103% in the test with HS 578T breast. Moreover, the growth in the test with NCI/ADR-RES ovarian is 99.3%.

Consider `O=C(CCSc1nnc2n(Cc3ccccc3)c(=O)c3c4c(sc3n12)CCCC4)N1CCN(c2ccccc2)CC1`, for which the growth with SK-MEL-2 melanoma is 99.1%; with EKVX NSCLC, 91.8%; with SN12C renal, 94.8%; in the test on UO-31 renal it was 94.5%; in the test on TK-10 renal, 101%; with ACHN renal, 93.2%. The growth is 92.8% in the test on CAKI-1 renal; 106% with A498 renal; 127% with CCRF-CEM leukemia; 111% in the test on MOLT-4 leukemia; 121% with SR leukemia; 110% in the test with OVCAR-8 ovarian. Moreover, the growth with OVCAR-5 ovarian is 91.7%; in the test with OVCAR-4 ovarian it was 115%; in the test on SK-OV-3 ovarian, 108%; in the test on IGROV1 ovarian, 103%; in the test with OVCAR-3 ovarian it was 95.9%; in the test on HS 578T breast, 108%. The growth with NCI/ADR-RES ovarian was 96.1%.

As to `S=c1nc2oc(-c3ccccc3)c(-c3ccccc3)c2c(/N=C\c2ccco2)[nH]1`, the growth in the test on SK-MEL-2 melanoma is 92.1%; in the test with EKVX NSCLC, 95.7%; in the test on SN12C renal, 99.1%; in the test with UO-31 renal, 81.2%; with TK-10 renal it was 99.6%; in the test on ACHN renal, 93.8%. Besides, the growth is 92.3% with CAKI-1 renal; 101% with A498 renal; 108% in the test with CCRF-CEM leukemia; 84% in the test with MOLT-4 leukemia; 97.6% in the test on RPMI-8226 leukemia; 97.4% in the test on OVCAR-8 ovarian. Further, the growth with OVCAR-5 ovarian is 87.7%; in the test on OVCAR-4 ovarian, 93.6%; in the test with SK-OV-3 ovarian, 109%; in the test with IGROV1 ovarian, 101%; in the test on OVCAR-3 ovarian, 98.4%; in the test on HS 578T breast it was 81.9%. For the same molecule, the growth in the test on NCI/ADR-RES ovarian was 100%.

As for `N#Cc1c(-c2ccccc2)nc(SCC(O)CN2CCOCC2)nc1N1CCOCC1` (stereo not drawn), the growth is 7.33% (active) in the test on SK-MEL-2 melanoma; 65.4% with EKVX NSCLC; 57.8% with SN12C renal; 41.7% with UO-31 renal; 40.8% in the test with TK-10 renal; 54.4% in the test on ACHN renal. The growth in the test with CAKI-1 renal is 37.4%; with A498 renal, -3.34% (active); in the test on CCRF-CEM leukemia, 88%; with MOLT-4 leukemia, 83.2%; in the test on SR leukemia it was 85.1%; with OVCAR-8 ovarian it was 33.4%. In addition, the growth with OVCAR-5 ovarian is 61.2%; in the test with OVCAR-4 ovarian it was 68.6%; in the test on SK-OV-3 ovarian it was 41.1%; with IGROV1 ovarian, -29.5% (active); in the test with OVCAR-3 ovarian, 35.4%; with HS 578T breast, 6.19% (active). Further, the growth in the test on NCI/ADR-RES ovarian was 72.7%.

As for `NS(=O)(=O)c1ccc(NC(=O)/C(=C\c2ccc(Cl)cc2Cl)NC(=O)c2ccccc2)cc1`, the growth was 95.3% in the test on SK-MEL-2 melanoma; 99.6% in the test on EKVX NSCLC; 94.7% with SN12C renal; 75.8% in the test with UO-31 renal; 104% in the test on TK-10 renal; 98.2% in the test on ACHN renal. Besides, the growth in the test on CAKI-1 renal is 88.6%; with A498 renal it was 95%; with CCRF-CEM leukemia it was 105%; in the test with MOLT-4 leukemia, 92.3%; in the test on RPMI-8226 leukemia, 92.2%; in the test with OVCAR-8 ovarian, 101%. Also, the growth in the test on OVCAR-5 ovarian is 108%; in the test with OVCAR-4 ovarian it was 97.7%; with SK-OV-3 ovarian, 96.3%; in the test on IGROV1 ovarian, 74.9%; with OVCAR-3 ovarian, 113%; with HS 578T breast, 89.6%. In addition, the growth with NCI/ADR-RES ovarian was 98.2%.

As for `Nc1nc(N)c2c(n1)NC(c1cccc(Nc3ccnc4cc(C(F)(F)F)ccc34)c1)CC(c1ccc(Br)cc1)=N2` (stereo not drawn), the growth was 52.4% in the test on SK-MEL-2 melanoma; 51.5% in the test on EKVX NSCLC; 63% in the test with SN12C renal; 62.2% with UO-31 renal; 96.8% with TK-10 renal; 82% in the test on ACHN renal. Further, the growth in the test with CAKI-1 renal is 48.6%; in the test with A498 renal, 77.1%; in the test on CCRF-CEM leukemia, 17%; with MOLT-4 leukemia, 9.24% (active); with RPMI-8226 leukemia it was 5.34% (active); with OVCAR-8 ovarian it was 66%. Moreover, the growth with OVCAR-5 ovarian is 107%; in the test with OVCAR-4 ovarian, 77.5%; in the test on SK-OV-3 ovarian it was 57.2%; with IGROV1 ovarian it was 58.8%; in the test on OVCAR-3 ovarian it was 38.1%; with HS 578T breast, 68.4%. Besides, the growth in the test with NCI/ADR-RES ovarian was 56.5%.

Take `C=C1C(=O)O[C@H]2[C@H]1CC/C(COC(=O)c1cc3cc(Cl)ccc3[nH]1)=C\CC[C@@]1(C)O[C@@H]21`: the growth is -84.2% (active) in the test with SK-MEL-2 melanoma; -83% (active) with EKVX NSCLC; -61.2% (active) with SN12C renal; -93.6% (active) in the test on UO-31 renal; -99.3% (active) with TK-10 renal; -89.2% (active) in the test with ACHN renal. Further, the growth was -89.8% (active) in the test on CAKI-1 renal; -11.9% (active) in the test on A498 renal; -24.8% (active) in the test on CCRF-CEM leukemia; -21% (active) with MOLT-4 leukemia; -25.6% (active) in the test on SR leukemia; -72.9% (active) in the test with OVCAR-8 ovarian. In addition, the growth is -69.9% (active) in the test with OVCAR-5 ovarian; -81.9% (active) in the test with OVCAR-4 ovarian; 27.6% with SK-OV-3 ovarian; -82.7% (active) with IGROV1 ovarian; -91.3% (active) in the test on OVCAR-3 ovarian; -22% (active) in the test on HS 578T breast. Further, in the test on NCI/ADR-RES ovarian, the growth was -35.3% (active).
